Results taken from the supplement of paper PMC6555819.

Tests used:
Assay in all cases: PBM binding z-score (relative to random genomic background probes); higher = stronger binding; sequences stand for … in GC…GCGATTGACAGCGTAGAATGAAGG
[1] = tested on: FXR:RXRa (NR concentration 270 nM, RXRa partner concentration 90 nM)
Procedure, shortened: (§1)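 Binding z-scores take random background probes as their reference. They come from custom Agilent 4×180K protein-binding microarrays incubated 1 h with ligand-free nuclear receptor dimers, with antibodies against each partner (one per run) detecting binding. Scanned fluorescence was regression-normalized.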

[2] = tested on: LXRa:RXRa (NR concentration 270 nM, RXRa partner concentration 90 nM)
Procedure, shortened: as §1

[3] = tested on: LXRa homodimer (NR concentration 270 nM)
Procedure, shortened: as §1

[4] = tested on: LXRb:RXRa (NR concentration 270 nM, RXRa partner concentration 90 nM)
Procedure, shortened: as §1

[5] = tested on: LXRb homodimer (NR concentration 270 nM)
Procedure, shortened: as §1

[6] = tested on: PPARa:RXRa (NR concentration 270 nM, RXRa partner concentration 90 nM)
Procedure, shortened: as §1

[7] = tested on: PPARg:RXRa (NR concentration 180 nM, RXRa partner concentration 90 nM)
Procedure, shortened: as §1

[8] = tested on: PPARg:RXRa 270nM:90nM, anti-RXR (NR concentration 270 nM, RXRa partner concentration 90 nM)
Procedure, shortened: as §1

[9] = tested on: PPARg:RXRa 30nM:10nM, anti-RXR (NR concentration 30 nM, RXRa partner concentration 10 nM)
Procedure, shortened: as §1

[10] = tested on: PPARg:RXRa 90nM:30nM, anti-RXR (NR concentration 90 nM, RXRa partner concentration 30 nM)
Procedure, shortened: as §1

| Sequence | PBM binding z-score [1] | PBM binding z-score [2] | PBM binding z-score [3] | PBM binding z-score [4] | PBM binding z-score [5] | PBM binding z-score [6] | PBM binding z-score [7] | PBM binding z-score [8] | PBM binding z-score [9] | PBM binding z-score [10] |
| --- | --- | --- | --- | --- | --- | --- | --- | --- | --- | --- |
| CCTACTGGGCCATCAGCTCATTGATATCAACGTT | -0.649 | -0.431 | -0.409 | -0.655 | -0.446 | -0.141 | 0.457 | 0.344 | -0.273 | 0.098 |
| CCTCGGAGTACAACAGGAGGTCAGAGCTGCCAGA | 0.85 | 1.93 | 1.79 | 1.35 | -0.438 | 1.92 | 0.371 | 0.479 | -0.324 | -0.0827 |
| CCGACTGGGGCATAAGGTTACCTTAAGCCAGCCC | 0.144 | 2.16 | -0.305 | 0.631 | -1.36 | 1.9 | 2.04 | 3.18 | 0.872 | 2.64 |
| AGAATGAGGTTATTAAGAACAGGGAATTGCGGTC | 1.53 | 1.45 | 0.11 | 1.22 | 0.0569 | 2.3 | 1.53 | 1.67 | 0.448 | 1.02 |
| TCGAGTAGGTTAGTCCGGGCATTCAGCCAACATA | -0.219 | 0.109 | 0.0222 | -0.106 | -1.05 | 0.14 | -0.395 | 0.281 | 0.992 | 0.409 |
| CGCACGAGGGCATGAGTTGATAGCAAATGCCGAT | 0.564 | 0.295 | -0.626 | 0.0671 | -0.764 | 1.1 | 0.947 | 0.583 | -0.123 | 0.22 |
| TCTGCTCGGTCAGTTGGTCAGCTAACGAGCTGCC | -0.211 | -0.247 | -0.549 | -0.506 | 0.134 | -0.00259 | -1.22 | 0.38 | 0.881 | 0.52 |
| ATCTCTAGGTAAAGATAGTTCAGTGAATGCAAAT | 0.206 | 4.16 | 0.484 | 0.65 | 0.725 | 0.625 | 0.646 | 0.562 | 1.03 | 0.949 |
| CTTACTGGGCCACGAAAGGTCATTGATTCAGTGA | 5.51 | 6.24 | 4.47 | 5.13 | 0.827 | 5.66 | 6.99 | 6.33 | 4.14 | 5.7 |
| CGAACGAGGGCATGTGTTGATAGCAAATGCCGAT | 0.387 | 0.273 | -0.286 | 0.11 | -0.807 | 1.05 | 1.15 | 1.14 | 0.0411 | 0.632 |
| CCTAGCAGGCCAGGGTTACTCAAGCATTTCGCTT | -0.32 | 0.0268 | -0.897 | 0.041 | -1.32 | 0.412 | -0.105 | 0.539 | -0.759 | -0.212 |
